The entries come from a sample that favours hits as a whole.
Tgondii IFNg = T. gondii growth inhibition with IFN-gamma, primary screen, cell-based. activity change, negative = inhibition, % (no concentration beside the values). hit rate 3.8% among 69,000. Toxoplasma gondii growth in IFN-gamma-treated host cells; stronger effect = lower value; in the data active = activity change below about -70%, passing the limit was not always enough;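 note: host cells are HeLa cells infected with Toxoplasma gondii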
An asterisk follows results filed as active; ! = a repeat was not active.

SMILES | Tgondii IFNg
Cc1noc(C)c1NC(=O)Nc1ccc2c(c1)C(=O)N([C@@H](C)CO)C[C@@H](C)[C@@H](CN(C)S(=O)(=O)c1cccs1)OCCCC[C@@H](C)O2 | 3
CC(C)(C)OC(=O)N1CCCN(C(=O)Nc2ccc(C(F)(F)F)cc2)CC1 | -86*
Cc1nc(-c2ccccn2)nc(N2CCN(CCO)CC2)c1Cl | -14
CCCNC(=O)c1cc(-c2cnc(-c3cccnc3)nc2)cn1C | -91*
CSc1ncc(C(=O)Nc2cccc(C(=O)N3CCCCC3)c2)cn1 | 13
Cc1cnc(N2CCC3(CC2)CCN(c2cnn(C)c2)C3=O)nc1 | 0
COC(=O)c1sc2ccccc2c1Cl | 8
O=c1c(O)c(-c2ccc(O)c(O)c2)oc2cc(O)cc(O)c12 | -78*!
COc1cccc(S(=O)(=O)Nc2ccc3c(c2)C(=O)N(C)C[C@H](OC)[C@H](C)CN(Cc2ccccc2F)[C@H](C)CO3)c1 | -57
c1cc(-c2cnn3cc(-c4ccc(N5CCNCC5)cc4)cnc23)c2cccnc2c1 | -84*
O=C(c1ccccc1)N1CCN(C(=O)c2ccccc2)CC1 | -10
COc1cccc(NC(=O)C2(c3ccccc3)CCCC2)c1 | -15
COc1ccccc1-c1ccc(NC(=O)Cn2nc(C(F)(F)F)nc2N)cc1 | 18
COCCN1CCC2(CC1)CC(c1ccncc1)C(=O)N2 (stereo unspecified) | -18
CCS(=O)(=O)N1C[C@@H]2CCCO[C@H]2[C@@H](N(C)Cc2ccco2)C1 | 0
CN1C(=O)c2cc(NC(=O)c3ccc(C(F)(F)F)cc3)ccc2OC[C@H]2O[C@H](CC(=O)NCc3ccc4c(c3)OCO4)CC[C@H]21 | -37
CN(C)C(=O)c1ccc2nnc3ncn(Cc4ccccc4)c3c2c1 | -46
CC(C)(Oc1ccc2c(c1)CCC2)C(=O)NCC1(O)CCCNCC1 (stereo unspecified) | -4
Cc1ccc2ccc3ccc(C)nc3c2n1 | -76*
COc1cccc(CNC(=O)Cn2c(=O)cc(-c3nc(C4CC4)no3)c3ccccc32)c1 | -3
NCC(=O)N[C@@H](CCC(N)=O)C(=O)O | -3
CC(C)Nc1nc2c(cc1C(=O)N1CCCC1)CCN(c1ncccn1)CC2 | 88
COc1ccc(NC(=O)c2ccc(OC(=O)c3cccs3)cc2)cc1 | 205
CSc1ccc(C2c3[nH]c4ccccc4c3CCN2C(=O)c2ccc(Cl)cc2)cc1 (stereo unspecified) | 60
COc1ccc(C(=O)NCCc2sc(-c3ccc(F)cc3)nc2C)c(OC)c1 | -87*
SMILES | Tgondii IFNg
COc1ccc(CN2C(=O)N(C)C3(CCN(Cc4cccc(Oc5ccccc5)c4)CC3)C2=O)cc1 | -81*
CCNC(=O)c1nc(-c2ccc(Cl)cc2)n2c1CCCCC2 | -7
O=C1CCCN1CC1CCN(C(=O)c2ccc(NCC3CCOC3)nc2)CC1 (stereo unspecified) | -5
O=C(NCCc1csc(-c2cccc(F)c2)n1)c1c(F)cccc1Cl | 17
Cc1cnc(C(=O)N2CCC3(CCCN3Cc3cccnc3)CC2)cn1 | 2
Cc1ccc(C)c(CNC(=O)c2nc(N3CCOCC3)c3ccccc3n2)c1 | -87*
CCOc1ccc(-c2cc3c(=O)n(Cc4nc(-c5cc(OC)c(OC)c(OC)c5)oc4C)ccn3n2)cc1 | -28
CCOc1ccc(C2c3[nH]c4ccccc4c3CCN2C(=O)c2cccnc2)cc1 (stereo unspecified) | 55
COc1ccc(CC(=O)N2CCN(S(=O)(=O)c3cc4c5c(c3)CCC(=O)N5CCC4)CC2)cc1 | -2
NC(=O)C(c1ccccc1)C1CCCC1 (stereo unspecified) | 10
CCS(=O)(=O)N1C[C@H]2COC[C@H](c3nc(C)no3)[C@H]2C1 | -8
O=C(NCCc1c[nH]c2ccc(Cl)cc12)c1sc2ncccc2c1-n1cccc1 | 423
Cc1nc(-c2ccccc2)sc1C(=O)N1CCCc2ccccc21 | -29
CN1CCC(N(CCc2ccccc2)C(=O)c2cnc(N3CCCCC3)nc2)CC1 | -90*
CSc1ccc(C2c3[nH]c4ccccc4c3CCN2C(=O)c2cccnc2)cc1 (stereo unspecified) | 468
CC(C)(C)NC(=S)N/N=C1/CCCc2occc21 | -95*
Cc1nc(CC(=O)N2CCCCC2c2[nH]ncc2C)cs1 (stereo unspecified) | -34
CSc1ccc(C2c3[nH]c4ccccc4c3CCN2C(=O)c2ccc3c(c2)OCO3)cc1 (stereo unspecified) | 209
Cc1nc(-c2ccc(F)cc2)sc1CCNC(=O)c1ccc(Br)cc1 | -81*
COc1cc([C@@H]2c3cc4c(cc3[C@H](O)[C@H]3COC(=O)[C@H]23)OCO4)cc(OC)c1OC | -76*!
COc1ccc(S(=O)(=O)Nc2ccc3c(c2)C(=O)N([C@H](C)CO)C[C@@H](C)[C@@H](CN(C)Cc2ccc(C(F)(F)F)cc2)OCCCC[C@H](C)O3)cc1 | -120*
Cc1cccc(CN2CCn3c(CNC(=O)C4CC4)cnc3C2)n1 | -3
O=c1cc(N2CCOCC2)nc2c3ccccc3ccn12 | -2
Cc1csc([C@H]2Cc3ccsc3[C@@H](C(C)c3ccccc3)N2)n1 (stereo partly specified) | 29
CCC(=O)N1CCC2(CC1)C(=O)Nc1ccc(C(=O)NC3CC3)cc12 | 3
Cc1occc1C(=O)N1CCc2c(COCc3ccncc3)cncc2C1 | -3
